# Results: PubChem BioAssay AID504832 (National Center for Advancing Translational Sciences (NCATS), 2011)
# The campaign covered roughly 310,000 compounds. About 18,000 (5.8%) were called active. Inconclusive results (about 22%) are left out. Only a selection was taken, and actives are over-represented in it overall. Unmarked numbers belong to inactive results. The call rests on the fitted dose curve; in most records, active means well fitted inhibition curve with a large enough effect; inconclusive means small, poorly fitted or top-dose-only effect, or another doubt; inactive means no such curve, though single readings can be large or run the other way.
# Test: Primary qHTS for delayed death inhibitors of the malarial parasite plastid, 48 hour incubation
# Conditions: P. falciparum luciferase growth in erythrocytes; series mostly up to 28.7 µM; activity change, negative = inhibition: at the top concentration
# Method in brief: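 Luciferase-expressing P. falciparum in infected erythrocytes (2% hematocrit, 0.1% parasitemia final) in RPMI 1640/0.5% Albumax were exposed to compound for 48 hours at 37 C, 5% CO2; growth read as luminescence.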
# On the % scale 0 is the no-effect control and ±100 the full control effect; potency means the concentration at half of the fitted maximal effect.
SMILES,"activity change, negative = inhibition",Potency
COc1cccc(CNn2cn[nH]c2=S)c1OCc1ccccc1,–,10.4 µM (active)
CC(C)(C)Nc1nc(-c2ccccn2)nc2ccccc12,–,2.94 µM (active)
COc1ccccc1N1CCN(Cc2cc(OC)c3c(c2)OCO3)CC1,55%,–
COc1cc(S(=O)(=O)Nc2ncn[nH]2)ccc1Cl,41.9%,–
O=C(OCC(=O)N1CCCCCC1)c1cnc(Cl)c(Cl)c1,-3.82%,–
Cc1ccc(S(=O)(=O)N2CCOCC2)cc1NC(=O)COC(=O)c1cnccn1,10.8%,–
C/C(=N\NC(=O)Cc1ccc(Cl)cc1)c1ccccn1,–,1.47 µM (active)
O=C(NNS(=O)(=O)c1ccc(F)cc1)c1ccc([N+](=O)[O-])cc1Cl,1.58%,–
COc1ccc(CCN(C)C(=O)C2CCCN(Cc3ccc(OC)c(OC)c3)C2)cc1OC (configuration not stated),-7.1%,–
COCCCn1c(SCC(=O)Nc2ccccc2)nnc1-c1ccncc1,-1.61%,–
CC(=O)O[C@H]1c2ccccc2-c2ccccc2[C@@H]1OC(C)=O,23.1%,–
CCOc1ccc(C(C)NC(=O)CN2C(=O)NC3(CCCCC3)C2=O)cc1OCC (configuration not stated),-11.8%,–
C/C(=N\NC(=O)Cc1ccccc1[N+](=O)[O-])c1cccnc1,22.6%,–
CCCCOc1ccc(N(CC(=O)NCC2CCCO2)C(=O)CCC(=O)Nc2cc(C)ccn2)cc1 (configuration not stated),–,9.28 µM (active)
CCc1ccccc1NC(=O)/C(=C/c1ccccc1)c1ccccc1,–,5.22 µM (active)
COc1cnc(-c2ccccn2)nc1Oc1ccc(C(C)(C)C)cc1,–,1.65 µM (active)
CCN1C(=O)[C@H]2[C@@H](c3ccc(-c4ccc(OC)cc4)cc3)N[C@@](Cc3ccccc3)(C(=O)OC)[C@H]2C1=O,–,9.28 µM (active)
CC(C)Cc1cc(C(=O)NCCc2ccccc2)no1,186%,–
Cc1c(S(=O)(=O)NC(C)c2ccccc2)c(=O)n(C)c(=O)n1C (configuration not stated),-4.57%,–
CCOc1ccc(CN2CCN(CCCc3ccccc3)C(CCO)C2)cc1 (configuration not stated),-7.9%,–
CCc1c(C)nc2c(OC)cccc2c1Cl,10.1%,–
COc1ccc(C(=O)C2CCCN(Cc3cccn3-c3ccccn3)C2)c(C)c1 (configuration not stated),–,6.57 µM (active)
Cn1c(SCC(=O)Nc2cccc(O)c2)nnc1-c1ccc(S(=O)(=O)N2CCOCC2)cc1,7.1%,–
CCc1ccccc1NC(=S)Nc1cc(OC)c(NC(=O)C(C)C)cc1OC,-5.66%,–
CN(CC(=O)Nc1ccc(F)cc1)CC(=O)N1CCCCC1,3.47%,–
COc1ccc(C2=NN(C(=O)CSc3nnnn3C)C(c3ccco3)C2)cc1 (configuration not stated),-10.9%,–

SMILES,"activity change, negative = inhibition",Potency
COc1cccc(NC(=O)CN2CCN(CC(=O)Nc3ccccc3Cl)CC2)c1,-21.8%,–
CC(C)CNC(=O)c1cc(-c2ccc(Br)cc2)on1,232%,–
CC1(C(=O)NNC(=S)NCC2CCCO2)CC1(Cl)Cl (configuration not stated),-1.58%,–
COc1ccc(C(=O)COC(=O)CNC(=O)c2cccs2)cc1Br,12.2%,–
Cc1ccc(Cn2nnc3c(=O)n(CC(=O)N4CCCCC4)cnc32)cc1,46.2%,–
NC(=O)CSC1=Nc2ccccc2C2=NC(CCC(=O)NCc3ccc(F)cc3)C(=O)N12 (configuration not stated),16.7%,–
CNS(=O)(=O)c1ccc(C(=O)NCC(=O)NCCc2ccc3c(c2)OCCO3)cc1,-14.7%,–
Cc1cc(NC(=O)C(C)SCC(=O)Nc2ccccc2N2CCCCC2)no1 (configuration not stated),–,8.28 µM (active)
COc1cccc(C(=O)NNS(=O)(=O)c2ccc(F)cc2)c1,23.1%,–
COc1cccc(C2=CC(=O)C[C@H](c3ccc(F)cc3)C2)c1OC,0%,–
CCOC(=O)Cc1csc(NC(=O)CSc2nc(C)cc(=O)[nH]2)n1,4.44%,–
NC(=O)c1oc2ccccc2c1NC(=O)CS(=O)(=O)c1ccccc1,37.2%,–
CCOC(=O)C(C)n1cnc2c(nnn2-c2ccc(F)cc2)c1=O (configuration not stated),56.3%,–
O=C(c1cc2cc(Br)cc(Br)c2oc1=O)N1CCOCC1,67.9%,–
OC(c1nc2ccc(F)cc2[nH]1)C(O)c1nc2ccc(F)cc2[nH]1 (configuration not stated),11.2%,–
Cc1cccc(NC(=O)c2sc3nc4c(c(-c5ccco5)c3c2N)CCC4)c1,–,2.08 µM (active)
CN(CC(=O)NNC(=O)CNC(=O)c1ccccc1Cl)S(=O)(=O)c1ccc(Cl)cc1,10.7%,–
CCN(CC(=O)Nc1cc(Cl)ccc1C)C(=O)CN1C(=O)NC2(CCCC2)C1=O,12.9%,–
Cc1cc(C)cc(OCC(=O)Nc2ccc(N3CCOCC3)cc2N2CCOCC2)c1,–,11.7 µM (active)
CCOc1ccc(S(=O)(=O)NCCC(=O)NCC2CCCO2)cc1 (configuration not stated),3.77%,–
CCOCCOC(=O)C1=C(C)NC(=O)NC1c1ccc2c(c1)OCO2 (configuration not stated),10%,–
CC(C)(C)OC(=O)NC(Cc1ccccc1)C(=O)NC(CSC1CCCCO1)C(=O)NN (configuration not stated),29.4%,–
CN(CC(=O)Nc1cccc(F)c1)C(=O)C1CSC2(C)CCC(=O)N12 (configuration not stated),-0.11%,–
CCCCn1c(N)c(N(CCOC)C(=O)CSCC(=O)Nc2cccc(C)c2)c(=O)[nH]c1=O,-10.7%,–
COCC1CCN(C(=O)CCc2nnc(C3(c4ccc(Cl)cc4)CCC3)o2)C1 (configuration not stated),-14.5%,–
COC(=O)c1ccccc1Sc1c(/C=N/OCc2ccc(Cl)cc2)c(C(F)(F)F)nn1C,–,1.85 µM (active)
